“And” between values parts separate entries of the source, which are not always exact repeats. Identical values can stand only once. Screen size: about 5,500 compounds; about 2,000 (36%) were called active. Not shown: some 18% with an inconclusive outcome. Rule as the data show it: active = normalized growth mostly below about 0.91 (no sharp cut-off); inconclusive = no clear call, values can overlap the other calls; inactive = mostly above about 0.92. This is one part of the list.
Experiment: chemical genetic growth profiling, strain panel (AID 1159580);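 also: tested at 20 µM; growth read once vehicle control cultures reached saturation at 30 °C; 1 = growth at the plate median or of vehicle wells; lower values mean less growth of the strain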
Settings: S. cerevisiae deletion strains, growth OD

Measured: normalized growth

Cc1ccnc(NS(=O)(=O)c2ccc(N)cc2)n1
inactive: locus YAL013W, strain DEP1, active compounds read low 1 | locus YAL021C, strain ccr4, active compounds read low 0.971 | locus YAL026C, strain drs2, active compounds read low 0.994 | locus YAL030W, strain snc1, active compounds read low 0.999 | locus YBL061C, strain skt5, active compounds read low 0.997 | locus YBR009C, strain hhf1, active compounds read low 1.01 | locus YBR021W, strain FUR4, active compounds read low 0.994 | locus YBR023C, strain chs3, active compounds read low 0.998 | locus YBR171W, strain sec66, active compounds read low 1.02 | locus YBR229C, strain ROT2, active compounds read low 1 | locus YBR231C, strain swc5, active compounds read low 1.01 | locus YBR279W, strain paf1, active compounds read low 1.01 | locus YCL011C, strain gbp2, active compounds read low 0.969 | locus YCL016C, strain dcc1, active compounds read low 0.968 | locus YCL029C, strain bik1, active compounds read low 1.02 | locus YCL061C, strain MRC1, active compounds read low 1.01 | locus YCL069W, strain vba3, active compounds read low 0.998 | locus YCR088W, strain abp1, active compounds read low 1 | locus YDL005C, strain med2, active compounds read low 1 | locus YDL035C, strain GPR1, active compounds read low 1.01 | locus YDL040C, strain nat1, active compounds read low 0.999 | locus YDL074C, strain BRE1, active compounds read low 0.978 | locus YDL101C, strain DUN1, active compounds read low 1.01 | locus YDL134C, strain PPH21, active compounds read low 1.01 | locus YDL185W, strain tfp1, active compounds read low 0.967 | locus YDL192W, strain arf1, active compounds read low 1.02 | locus YDR001C, strain nth1, active compounds read low 0.999 | locus YDR069C, strain doa4, active compounds read low 1.02 | locus YDR101C, strain arx1, active compounds read low 1.01 | locus YDR137W, strain rgp1, active compounds read low 1.03 | locus YDR150W, strain NUM1, active compounds read low 1 | locus YDR159W, strain sac3, active compounds read low 0.968 | locus YDR162C, strain NBP2, active compounds read low 1 | locus YDR195W, strain ref2 1 | locus YDR297W, strain sur2, active compounds read low 1.01 | locus YDR318W, strain mcm21, active compounds read low 1.02 | locus YDR334W, strain swr1, active compounds read low 0.995 | locus YDR335W, strain msn5, active compounds read low 0.986 | locus YDR388W, active compounds read low 1.01 | locus YDR392W, strain spt3, active compounds read low 0.887 | locus YDR502C, strain sam2, active compounds read low 1.01 | locus YEL003W, strain gim4, active compounds read low 1.02 | locus YEL037C, strain rad23, active compounds read low 1.01 | locus YEL061C, strain CIN8 (second series), active compounds read low 1 | locus YEL061C, strain CIN8, active compounds read low 1 | locus YER015W, strain faa2, active compounds read low 0.992 | locus YER016W, strain bim1, active compounds read low 1.01 | locus YER110C, active compounds read low 1.02 | locus YER111C, strain swi4, active compounds read low 0.998 | locus YER155C, strain BEM2 (second series), active compounds read low 1.02 | locus YER155C, strain BEM2, active compounds read low 1 | locus YER167W, strain BCK2, active compounds read low 1.01 | locus YFR010W, strain ubp6, active compounds read low 1.02 | locus YGL078C, strain dbp3, active compounds read low 1.01 | locus YGL086W, strain mad1, active compounds read low 1.01 | locus YGL167C, strain pmr1, active compounds read low 0.992 | locus YGL173C, strain kem1, active compounds read low 1.02 | locus YGL227W, strain vid30, active compounds read low 0.999 | locus YGL240W, strain doc1, active compounds read low 1.03 | locus YGL248W, strain PDE1, active compounds read low 0.998 | locus YGL253W, strain hxk2, active compounds read low 0.996 | locus YGR078C, strain PAC10, active compounds read low 0.971 | locus YGR135W, strain pre9, active compounds read low 1.01 | locus YGR229C, strain SMI1, active compounds read low 0.97 | locus YGR252W, strain gcn5, active compounds read low 0.984 | locus YHR013C, strain ard1, active compounds read low 0.987 | locus YHR027C, strain rpn1, active compounds read low 0.999 | locus YHR030C, strain SLT2, active compounds read low 1 and 0.973 | locus YHR079C, strain IRE1 (second series), active compounds read low 1.01 | locus YHR079C, strain IRE1, active compounds read low 0.973 | locus YHR094C, strain hxt1, active compounds read low 1.01 | locus YHR129C, strain ARP1, active compounds read low 1.01 | locus YHR142W, strain chs7, active compounds read low 1 | locus YHR200W, strain rpn10, active compounds read low 1.01 | locus YIL066C, strain RNR3, active compounds read low 1.01 | locus YIL073C, strain SPO22, active compounds read low 1.02 | locus YIL125W, strain kgd1, active compounds read low 1 | locus YIR030C, strain dcg1, active compounds read low 1.02 | locus YJL092W, strain hpr5, active compounds read low 1 | locus YJL095W, strain BCK1 (second series), active compounds read low 1 | locus YJL095W, strain BCK1, active compounds read low 1.01 and 0.972 | locus YJL115W, strain asf1, active compounds read low 0.992 | locus YJL129C, strain trk1, active compounds read low 0.996 | locus YJL134W, strain LCB3, active compounds read low 1 | locus YJL154C, strain vps35, active compounds read low 1.01 | locus YJL164C, strain tpk1, active compounds read low 0.968 | locus YJL166W, strain qcr8, active compounds read low 1.02 | locus YJL168C, strain set2, active compounds read low 1.01 | locus YJL187C, strain SWE1 (second series), active compounds read low 1.01 | locus YJR043C, strain POL32, active compounds read low 1.01 | locus YJR066W, strain TOR1, active compounds read low 0.937
